The target in one assay is APLNR. The experiment in a line: pooled miR-30 sensor sort-seq; sequence = guide strand. The following applies: shRNA.
TAATTATCTGCTGACACACAGC: the sensor-assay potency score (higher = more potent) is -0.776. On the same count and under the same terms, to TTGACGTAGCTGATGCAGGTGC belongs 0.046; to TTTTACTGCGTCCAGACTCAGG, -1.25; to AGTCTGTGTACTCACACTCAGA, -2.07. Turning to TTCACTTTCATAGTCCTCCAAG, the sensor-assay potency score (higher = more potent) was -0.567. Regarding TAGCTGGCTGACTTCTCCCCAC, the sensor-assay potency score (higher = more potent) was -0.754.

Regarding TATCTGCTGACACACAGCCCAC, the sensor-assay potency score (higher = more potent) is -1.74. Take TTCTCGTGCATCTGTTCTCCAC: the sensor-assay potency score (higher = more potent) was -0.937.

In a further assay the target is APOA1. The description is as above. The following applies: shRNA.
In the case of TTGGAGCTCTGCGCGCAGCGGC, the sensor-assay potency score (higher = more potent) was -1.17.

Consider TTGTCAAGGAGCTTTAGGTTTA, for which the sensor-assay potency score (higher = more potent) was -0.808. On the same count and under the same terms, for TTGAGCACATCCACGTACACAG the value was -0.115. Take AACTGGGACACATAGTCTCTGC: the sensor-assay potency score (higher = more potent) was -0.955. Consider TTAGCTGTTTTCCCAAGGCGGA, for which the sensor-assay potency score (higher = more potent) was -1.3. Same read-out and setting: for TCTTGCTGCCAGAAATGCCGAG the value was -0.701. The same measure, in the same setting: to TAGCTGTTTTCCCAAGGCGGAG belongs -1.51.

Turning to TTGGCCTTCTCGCTGAGCGTGC, the sensor-assay potency score (higher = more potent) is -0.4. Turning to TTCTTCTGGAAGTCGTCCAGGT, the sensor-assay potency score (higher = more potent) was -0.431.

With TTAGGTTTAGCTGTTTTCCCAA, the sensor-assay potency score (higher = more potent) was 0.243.

For TTGCAGCTCGTGCAGCTTCTGG, the sensor-assay potency score (higher = more potent) was -1.14. TCGCGCAGCTTGCTGAAGGTGG: the sensor-assay potency score (higher = more potent) is -0.684. TAGGTTTAGCTGTTTTCCCAAG: the sensor-assay potency score (higher = more potent) is -1.2. On the same count and under the same terms, to TTTAGCTGTTTTCCCAAGGCGG belongs -0.584; to TTTGAGCACATCCACGTACACA, -1.01. Same read-out and setting: for TGTCTTTGAGCACATCCACGTA the value was -1.2. With TTCTCTTGCAGCTCGTGCAGCT, the sensor-assay potency score (higher = more potent) is -0.213. As for TCAGCTTCTCTTGCAGCTCGTG, the sensor-assay potency score (higher = more potent) is -1.07. Turning to TACTCGGCCAGTCTGGCGCCGC, the sensor-assay potency score (higher = more potent) is -0.96. TAGAGCTCCATCTCCTCCTGCC: the sensor-assay potency score (higher = more potent) stood at 0.375.

As to TGGGACACATAGTCTCTGCCGC, the sensor-assay potency score (higher = more potent) was -0.692.

The values above are taken from the OligoGym collection.
Further: reference of the scale not given here.
